We go through 15 compounds from PubChem BioAssay.

Inconclusive results are not listed. Active and inactive are the calls of the source.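 The calls were made as follows, unless noted: active = normalized viability below 100% at a tested concentration; inactive = the rest.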

For orientation: AC50 means the concentration at which the activity in the assay is half-maximal. By viability is commonly meant a read-out of living cells in per cent, often relative to untreated cells. Broadly, the IC50 is the point on the concentration scale where inhibition reaches its midpoint.

The nature of test [1]: viability loss in pontine glioma line – cell-based, SU-DIPG-XVII, MIPE5.0, CellTiter-Glo, qHTS, dose response (AID 1347060; cut-off not given, nearly all actives have AC50 up to about 26 µM;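 as to AC50: cells exposed to compound for 48 hours before viability readout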). The conditions noted are these: CellTiter-Glo ATP luminescence. Background: ATP-based viability assays read luminescence as a measure of living cells.
The nature of test [2]: viability loss in pontine glioma line – cell-based, SU-DIPG-XIII, MIPE5.0, CellTiter-Glo, qHTS, dose response (AID 1347064; cut-off not given, nearly all actives have AC50 up to about 23 µM;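 as to AC50: cells exposed to compound for 48 hours before the viability read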). The conditions noted are these: CellTiter-Glo ATP luminescence.
The nature of test [3]: viability loss in pontine glioma line – cell-based, SU-DIPG-XXV, MIPE5.0, CellTiter-Glo, qHTS, dose response (AID 1347065; cut-off not given, nearly all actives have AC50 up to about 26 µM;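 also: cells exposed to compound for 48 hours before ATP readout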). The conditions noted are these: CellTiter-Glo ATP luminescence.
The nature of test [4]: growth inhibition of DIPG cells – cell-based, MIPE5.0 library, qHTS (AID 1347068; cut-off not given, nearly all actives have IC50 up to about 30 µM;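 as to IC50: cells exposed to compound for 48 hours before viability readout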). The settings on record: SU-DIPG-XXV viability. In general terms: qHTS replaces the single test concentration by a dilution series.
Test [5] can be described thus: viability loss with induced miR-34 in A549 – imaging, A549 dox-inducible miR-34, nuclei and caspase counts, primary screen (AID 1347080;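 active = compounds whose cell count with miR-34 switched on is under 0.7 times the count with it off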). The settings on record: A549 miR-34 inducible, Hoechst nuclei count, 48 h.
Test [6] is described as follows: MELAS cybrid and Rieske KO viability enhancers – cell-based, MELAS cybrids, Rieske KO mouse fibroblasts, CellTiter-Glo, primary screen (AID 1508586;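 active = mean z-score across replicates of 1.96 or higher in either the MELAS or the Rieske mutant cell line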;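 also: z relative to plate mean and SD of compound and empty wells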). The settings on record: low glucose.
The nature of test [7]: drug combination growth inhibition, ovarian cancer – cell-based, oncology-focused library, rucaparib conditional, profiling panel (AID 1508598). The settings on record: patient-derived ovarian cancer cells, CellTiter-Glo viability, 144 h, stronger effect = lower value.
The nature of test [8]: JHH-DIPG-1 glioma cell viability, MIPE5.0 library, CellTiter-Glo luminescence, qHTS (AID 1347067; cut-off not given, nearly all actives have AC50 up to about 26 µM;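 also: cells exposed to compound for 48 hours before readout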). The settings on record: JHH-DIPG-1 glioma viability, CellTiter-Glo ATP luminescence.
Test [9] is described as follows: growth inhibition of DIPG cells – cell-based, MIPE4.0 library, CellTiter-Glo luminescence, qHTS (AID 1347066; cut-off not given, nearly all actives have AC50 up to about 30 µM;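 also: cells exposed to compound for 48 hours before readout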). The settings on record: SU-DIPG-VI viability, CellTiter-Glo ATP luminescence.
Test [10] is described as follows: compounds altering HSF1 focus formation in cells – imaging, Selleck Cancer Library (AID 1347162; in the data active = plate-normalised HSF1 focus index below about 0.46). The settings on record: human cells, HSF1 nuclear foci imaging, at 10 µM; SSMD: measured here: HSF1 foci SSMD mean; cell count: measured here: cell number; plate-normalised HSF1 focus index: stronger effect = lower value.
Test [11] is described as follows: P. berghei load reduction in hepatocytes – cell-based, HepG2, luciferase luminescence, HepG2 viability, primary screen (AID 624349; in the data active = parasite load remaining mostly below about 12%, no sharp cut-off; inactive = mostly above about 10%;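 also: 100% = mean of DMSO negative control wells on the same plate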). The settings on record: P. berghei liver stage in HepG2, luciferase luminescence, concentration not given here; parasite load remaining: stronger effect = lower value; viability: measured here: HepG2 viability without parasites.
Setting [12] is: stronger effect = lower value, cell number ratio, induced over uninduced.
Setting [13] is: measured here: relative caspase fold change +Dox/-Dox.
Where [14] appears, read: measured here: total cells with miR-34 induction, stronger effect = lower value.
Where [15] appears, read: measured here: total cells without miR-34 induction.
[16] abbreviates: MELAS cybrid survival, CellTiter-Glo 48 h, stronger effect = higher value.
Where [17] appears, read: Rieske KO mouse fibroblast survival, CellTiter-Glo 72 h.

`O=C(O)c1ccc(O)c2ncccc12`: the compound was called inactive in [1], in [3] and in test [4]. In test [2], the AC50 is 20.9 µM (active). Also, the figures for the fold change in test [5] (setting [12]) and in test [5] (setting [13]) were 0.933 (inactive) and 0.445, respectively. In addition, the cell count in test [5] (setting [14]) amounted to 8640; in test [5] (setting [15]), 9260. The z-score is -0.339 (inactive) in [6] (setting [16]) and 0.0902 in [6] (setting [17]). The viability in test [7] (at 0.000305 µM, OCI-C5x cells, with rucaparib 10 µM, 100% = cells with rucaparib alone) is 112% (inactive); in test [7] (at 0.000305 µM, OCI-C5x cells, without rucaparib), 117% (inactive); in test [7] (at 0.000305 µM, OCI-P5x cells, with rucaparib 20 µM, 100% = cells with rucaparib alone), 94.2% (active); in test [7] (at 0.000305 µM, OCI-P5x cells, without rucaparib), 89.3% (active); in [7] (at 0.00122 µM, OCI-C5x cells, with rucaparib 10 µM, 100% = cells with rucaparib alone), 120% (inactive); in [7] (at 0.00122 µM, OCI-C5x cells, without rucaparib), 123% (inactive). In addition, the viability in test [7] (at 0.00122 µM, OCI-P5x cells, with rucaparib 20 µM, 100% = cells with rucaparib alone) was 101% (inactive); in test [7] (at 0.00122 µM, OCI-P5x cells, without rucaparib), 97.9% (active); in test [7] (at 0.00488 µM, OCI-C5x cells, with rucaparib 10 µM, 100% = cells with rucaparib alone), 120% (inactive); in [7] (at 0.00488 µM, OCI-C5x cells, without rucaparib) it was 116% (inactive); in test [7] (at 0.00488 µM, OCI-P5x cells, with rucaparib 20 µM, 100% = cells with rucaparib alone), 103% (inactive); in test [7] (at 0.00488 µM, OCI-P5x cells, without rucaparib), 98.1% (active). Also, the viability is 127% (inactive) in test [7] (at 0.0195 µM, OCI-C5x cells, with rucaparib 10 µM, 100% = cells with rucaparib alone); 113% (inactive) in test [7] (at 0.0195 µM, OCI-C5x cells, without rucaparib); 100% (inactive) in test [7] (at 0.0195 µM, OCI-P5x cells, with rucaparib 20 µM, 100% = cells with rucaparib alone); 105% (inactive) in test [7] (at 0.0195 µM, OCI-P5x cells, without rucaparib); 112% (inactive) in test [7] (at 0.0781 µM, OCI-C5x cells, with rucaparib 10 µM, 100% = cells with rucaparib alone); 120% (inactive) in [7] (at 0.0781 µM, OCI-C5x cells, without rucaparib). For the same compound, the viability in [7] (at 0.0781 µM, OCI-P5x cells, with rucaparib 20 µM, 100% = cells with rucaparib alone) is 98.2% (active); in [7] (at 0.0781 µM, OCI-P5x cells, without rucaparib), 103% (inactive); in test [7] (at 0.313 µM, OCI-C5x cells, with rucaparib 10 µM, 100% = cells with rucaparib alone), 108% (inactive); in test [7] (at 0.313 µM, OCI-C5x cells, without rucaparib) it was 121% (inactive); in test [7] (at 0.313 µM, OCI-P5x cells, with rucaparib 20 µM, 100% = cells with rucaparib alone), 96.3% (active); in test [7] (at 0.313 µM, OCI-P5x cells, without rucaparib) it was 102% (inactive). The viability in [7] (at 1.25 µM, OCI-C5x cells, with rucaparib 10 µM, 100% = cells with rucaparib alone) is 110% (inactive); in test [7] (at 1.25 µM, OCI-C5x cells, without rucaparib), 115% (inactive); in test [7] (at 1.25 µM, OCI-P5x cells, with rucaparib 20 µM, 100% = cells with rucaparib alone), 98.5% (active); in [7] (at 1.25 µM, OCI-P5x cells, without rucaparib), 106% (inactive); in test [7] (at 5 µM, OCI-C5x cells, with rucaparib 10 µM, 100% = cells with rucaparib alone), 115% (inactive); in test [7] (at 5 µM, OCI-C5x cells, without rucaparib), 122% (inactive). In addition, the viability in test [7] (at 5 µM, OCI-P5x cells, with rucaparib 20 µM, 100% = cells with rucaparib alone) is 111% (inactive); in test [7] (at 5 µM, OCI-P5x cells, without rucaparib), 111% (inactive).

In the case of `NS(=O)(=O)c1ccc(S(=O)(=O)Nc2cccc3c(Cl)c[nH]c23)cc1`, the figures for the concentration at half-maximal activity (AC50) in test [1], in test [2] and in [8] were 3.32 µM (active), 0.934 µM (active) and 1.18 µM (active), respectively.

Regarding `CC(C)(C(=O)NCC(F)(F)C(F)(F)F)C(=O)N[C@@H]1C(=O)Nc2ccccc2-c2ccccc21`, the compound was called inactive in test [1], in test [2], in test [9], in test [8] and in [4]. In test [10], this compound came in with an SSMD of 3.83. In addition, the cell count in test [10] came to 7550. The plate-normalised HSF1 focus index in [10] was 1.24 (inactive).

As for `CCn1c(=O)c(-c2ccc(-c3cncc(C)n3)cc2Cl)cc2cnc(NCCC3CCN(C)CC3)nc21`, the compound was called inactive in [1], in [2] and in test [8]. Further, the half-inhibitory concentration (IC50) in [4] is 1.86 µM (active).

Consider `CNCCN(C)Cc1cn[nH]c1-c1ccc(OC2CC(OCCC3CCOCC3)C2)cc1` (stereo not given), for which the call in test [1], in test [2], in test [8] and in [4] was inactive.

Consider `CCCN1CCN(c2ccc(C(=O)NC3(C(=O)NCC#N)CCCCC3)cc2)CC1`, for which the call in test [1], in [2], in test [8] and in test [4] was inactive.

In the case of `CC(=O)Nc1ccc(C(=O)NC(C)(C)C)cc1`, the compound was called inactive in [1], in test [2] and in test [8].

As to `CNC(=O)c1ccc2c(C(=Nc3cccc(CN(C)C)c3)c3ccccc3)c(O)[nH]c2c1`, the compound was classed as inactive in test [1], in test [2], in [9], in test [8] and in test [4]. The results for the fold change in test [5] (setting [12]) and in test [5] (setting [13]) were 0.967 (inactive) and 0.894, respectively. For the same compound, the cell count in test [5] (setting [14]) is 7720; in [5] (setting [15]), 7990. Besides, the values for the z-score in test [6] (setting [16]) and in test [6] (setting [17]) were -0.483 (inactive) and -0.984, respectively.

In the case of `c1cc(-c2cnn3cc(-c4ccc(N5CCNCC5)cc4)cnc23)c2cccnc2c1`, the AC50 was 7.42 µM (active) in [1], 6.61 µM (active) in test [2] and 7.42 µM (active) in test [3]. In [4], the IC50 is 9.34 µM (active). For the same compound, the fold change in test [5] (setting [12]) is 1.02 (inactive); in test [5] (setting [13]), 0.321. The cell count in test [5] (setting [14]) is 216; in test [5] (setting [15]) it was 212. The results for the z-score in test [6] (setting [16]) and in test [6] (setting [17]) were 1.7 (inactive) and 0.379, respectively.

For the compound `COc1cc([C@@H](CC(=O)O)c2ccc(C)c(CN3C[C@@H](C)Oc4ccccc4S3(=O)=O)c2)cc2nnn(C)c12`, the compound was classed as inactive in test [1], in test [2], in [3] and in test [4].

As for `COc1ccc(CNC(=O)Nc2ncc([N+](=O)[O-])s2)cc1`, the parasite load remaining in test [11] is 31.3% (inactive). Besides, in test [11], the viability worked out at 94.6%. For the same compound, the values for the half-maximal activity concentration (AC50) in test [1], in test [2] and in test [3] were 18.6 µM (active), 20.9 µM (active) and 20.9 µM (active), respectively. Besides, the fold change is 1.06 (inactive) in [5] (setting [12]) and 0.577 in test [5] (setting [13]). Moreover, the cell count in test [5] (setting [14]) turned out to be 5600; in [5] (setting [15]), 5270; in test [10], 7050. Moreover, the SSMD in test [10] was 1.38. Moreover, the plate-normalised HSF1 focus index in test [10] was 1.08 (inactive). The z-score in [6] (setting [16]) is -0.43 (inactive); in test [6] (setting [17]) it was -0.202.

Consider `CN1CCN(C2CCN(C(=O)Nc3cc(Oc4ccc(NC(=O)C5(C(=O)Nc6ccc(F)cc6)CC5)c(F)c4)ccn3)CC2)CC1`, for which the AC50 was 18.6 µM (active) in [1], 20.9 µM (active) in [2] and 13.2 µM (active) in [3]. Also, the IC50 in test [4] was 23.5 µM (active). Besides, the figures for the fold change in [5] (setting [12]) and in test [5] (setting [13]) were 0.875 (inactive) and 0.529, respectively. The cell count in [5] (setting [14]) came to 3130; in test [5] (setting [15]) it was 3570. Moreover, the z-score in [6] (setting [16]) was -0.56 (inactive); in test [6] (setting [17]) it was 0.282.

For the compound `CCOc1ccccc1N=Nc1c(C)[nH]n(-c2nc(-c3ccccc3)cs2)c1=O`, the outcome in test [1], in test [2], in test [8] and in test [4] was inactive.

Take `CN1CCN(c2ncc(-c3cc(Cl)cc(Cl)c3Cl)c(N)n2)CC1`: the result in test [1], in test [2], in test [9], in test [8] and in [4] was inactive.

On to `CCN(c1cc(C#CCN2CCOCC2)cc(C(=O)NCc2c(C)cc(C)[nH]c2=O)c1C)C1CCC(N(C)CCOC)CC1` (stereo not given), for which the compound was classed as inactive in [1], in test [2], in test [8] and in test [4].
